Reference: PubChem BioAssay AID624351 (Southern Research Specialized Biocontainment Screening …, 2012)
Several values for one entry are separate records, joined by “and”; a condition that tells them apart may be missing. Equal entries are not always repeated. The campaign covered roughly 2,400 compounds. About 1,400 (58%) were called active.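 How the source made its calls: active means inhibition of 30% or more at any tested dose; inconclusive means primary hits over the limit that were never retested; inactive means the rest.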 So high a share suggests a set chosen from earlier hits. The list shows a part of the results.

Assay: ADP Hunter readout inhibition without MgcRacGAP – biochemical, coupled enzyme counter-screen, artefact control for MgcRacGAP inhibitor project, dose response (AID 624351);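 further: signal is the ADP detection kit reading of free GDP without any GAP enzyme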;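 on inhibition: 0% = median positive control wells and 100% = median negative control wells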
Conditions: fluorescence, no MgcRacGAP; series mostly up to 80 µM
For COc1ccc(-n2c(/C=C/c3ccc(O)c(OC)c3)nc3ccccc3c2=O)cc1, the IC50 was 43.2 µM (active). In the case of O=C(O)CCn1cc(C=C2C(=O)NC(=S)NC2=O)c(-c2ccccc2)n1, the IC50 is reported as “inactive”. For Clc1ccc(OCC#CCN2CCCCCC2)cc1, the IC50 was “inactive”. In the case of Cc1ccc2c(C)c3ccc4ccccc4c3c[n+]2c1, the IC50 is reported as “inactive”. With Cc1cc(-c2ccc(N)c(C)c2)ccc1N the IC50 was 14.2 µM (active). With CSc1nc(N)c(N=Nc2ccc([As](=O)(O)O)cc2)c(=O)[nH]1 the IC50 was “inactive”. In the case of O=c1c2ccccc2nc(/C=C/c2ccc(O)cc2)n1-c1ccccc1O, the IC50 is reported as 60.4 µM (active). For CN(C)C1C(=O)C(C(N)=O)=C(O)C2(O)C(=O)C3=C(O)c4c(O)cccc4C(C)(O)C3C(O)C12 (stereo unspecified), the IC50 was “inactive”. With Cc1ccc(CN2CCN(Cc3ccccc3F)CC2)cc1 the IC50 was “inactive”. For Cc1cc(/C=C2\C(=O)NC(=O)N(c3ccccc3F)C2=O)c(C)n1-c1cc(C(=O)O)cc(C(=O)O)c1, the IC50 was “inactive”. For COc1ccc(OC)c(N2C(=O)NC(=O)/C(=C/c3ccc([N+](=O)[O-])s3)C2=O)c1, the IC50 was “inactive”. With COc1cc(CNCCc2ccc3c(c2)OCO3)cc(OC)c1OC the IC50 was “inactive”. In the case of COc1ccccc1OCC#CCN1CCCC1, the IC50 is reported as “inactive”. For CN(C)c1ccc2c(c1)N=C(c1ccco1)OP2(=S)N1CCOCC1 (stereo unspecified), the IC50 was “inactive”. For COc1cc(-c2ccc(N)c(OC)c2)ccc1N, the IC50 was 8.45 µM (active). In the case of CCc1c(C)nc(N)nc1N1N=C1SC(C(C)=O)C(C)=O, the IC50 is reported as “inactive”. In the case of Cc1cc(/C=C2\C(=O)NC(=O)N(c3ccc(Br)cc3)C2=O)c(C)n1-c1cc(C(=O)O)cc(C(=O)O)c1, the IC50 is reported as “inactive”. In the case of O=C1NC(=O)C(=Cc2cccs2)C(=O)N1, the IC50 is reported as “inactive”. In the case of N/C(=N\[N+](=O)[O-])N/N=C/c1ccc(O)cc1, the IC50 is reported as 20.8 µM (active). For COc1ccc(CCNCc2ccccc2)cc1, the IC50 was “inactive”. In the case of CSc1ccc(CN2CCN(Cc3ccccc3Cl)CC2)cc1, the IC50 is reported as “inactive”. In the case of O=C1NC(=O)N(c2ccccc2)C(=O)/C1=C/c1coc2ccc(O)cc2c1=O, the IC50 is reported as “inactive”. In the case of COc1ccc(CCNCc2cccc(C(F)(F)F)c2)cc1OC, the IC50 is reported as “inactive”. For Cc1ccccc1N1C(=O)NC(=O)/C(=C\c2cnn(-c3ccccc3)c2)C1=O, the IC50 was “inactive”. For COP(=S)(OC)SCn1nnc2ccccc2c1=O, the IC50 was “inactive”. With CC1=NCCc2c1[nH]c1cc(O)ccc21 the IC50 was 10.2 µM (active). For COc1cc(C=C2C(=O)NC(=O)NC2=O)ccc1OCc1ccc([N+](=O)[O-])cc1, the IC50 was “inactive”. In the case of COc1ccc(CN2CCN(Cc3ccccc3OC)CC2)cc1, the IC50 is reported as “inactive”. In the case of O=C(O)Cn1cc(/C=C2\C(=O)NC(=O)N(c3ccc(Cl)cc3)C2=O)c2ccccc21, the IC50 is reported as “inactive”. In the case of C1=Cc2ccccc2Nc2ccccc21, the IC50 is reported as 12.4 µM (active). With CN(C)c1ccc(/C=C/C=C/c2sc3ccccc3[n+]2C)cc1 the IC50 was 70.2 µM (active). In the case of COc1ccc(N2CC2c2ccncc2)cc1 (stereo unspecified), the IC50 is reported as “inactive”. In the case of N/C(=N\N=C/c1ccc(-c2ccc(O)c(C(=O)O)c2)o1)N[N+](=O)[O-], the IC50 is reported as “inactive”. For O=P1(c2ccccc2)Nc2ccccc2N1c1ccccc1 (stereo unspecified), the IC50 was 29.5 µM (active). For NCCc1cc(O)c(O)cc1O, the inhibition was -8.6% [at 5 µM] (inactive) and -17.1% [at 5 µM] (inactive). In the case of COc1ccccc1N1CCN(Cc2cccc(Br)c2)CC1, the IC50 is reported as “inactive”. In the case of O=[N+]([O-])c1ccc2c(c1)Cc1cc(O)ccc1-2, the IC50 is reported as 24.5 µM (active). In the case of O=C(COc1ccccc1)N1CCN(CC2CC3C=CC2C3)CC1 (stereo unspecified), the IC50 is reported as “inactive”. With COc1ccc(/C=C2\C(=O)NC(=S)N(C)C2=O)cc1C the IC50 was “inactive”. In the case of O=C(O)CCn1cc(C=C2C(=O)NC(=O)NC2=O)c(-c2ccc(Br)cc2)n1, the IC50 is reported as “inactive”. With O=C(COc1ccccc1)N1CCN(C2CCCC2)CC1 the IC50 was “inactive”. In the case of COc1ccccc1-n1c(O)c(/C=C2\C=Nc3ccccc32)c(=O)[nH]c1=O, the IC50 is reported as “inactive”. In the case of CNC(=O)Oc1ccc(-c2cn3cc(C)ccc3n2)cc1, the IC50 is reported as 37.7 µM (active). In the case of c1ccc2c(c1)Nc1ccccc1S2, the IC50 is reported as 17.2 µM (active). In the case of Nc1ccc(-c2ccc(N)cc2)cc1, the IC50 is reported as 8 µM (active). For O=C1NC(=O)C(=Cc2cc(Cl)ccc2OCc2ccc(C(=O)O)cc2)C(=O)N1, the IC50 was “inactive”. With Brc1cccc(CNCCc2ccc3c(c2)OCO3)c1 the IC50 was “inactive”. With COc1ccc(/C=C2/C(=O)NC(=O)N(c3ccc(C)c(C)c3)C2=O)cc1CN1C(=O)c2ccccc2C1=O the IC50 was “inactive”. For Cc1cc(N(C)C)ccc1N=Nc1ccc(N)cc1, the IC50 was 33.7 µM (active). For NC(N)=N/N=C/c1ccc(N(c2ccccc2)c2ccccc2)cc1, the IC50 was “inactive”. In the case of CC1CCCCN1Cc1cccnc1 (stereo unspecified), the IC50 is reported as “inactive”. For Fc1ccc(CNCCc2ccccc2)cc1, the IC50 was “inactive”. In the case of COc1cc(OC)c(OC)cc1/C=C1\C(=O)NC(=O)N(Cc2ccccc2)C1=O, the IC50 is reported as “inactive”. For COc1cccc(CN2CCN(Cc3cccc(F)c3)CC2)c1, the IC50 was “inactive”. With O=C(NC1CCCCC1)Oc1cc2oc(=O)sc2cc1Cl the IC50 was “inactive”. In the case of COc1ccccc1OCC#CCN1CCCC(C)C1 (stereo unspecified), the IC50 is reported as “inactive”. In the case of CCN1CCN(CC(c2ccccc2)c2ccccc2)CC1, the IC50 is reported as “inactive”. With O=C1NC(=O)N(c2ccc3c(c2)OCO3)C(=O)/C1=C\c1ccc(-c2ccccc2C(=O)O)o1 the IC50 was “inactive”. In the case of Cc1ccc(N2C(=O)NC(=O)/C(=C/c3ccoc3)C2=O)cc1, the IC50 is reported as “inactive”. For Nc1ccc2c3c(cccc13)-c1ccccc1-2, the IC50 was 55.5 µM (active). For COc1cc(N2CCOCC2)ccc1/C=C1\C(=O)NC(=O)N(Cc2cccs2)C1=O, the IC50 was “inactive”. In the case of CC1CN1P(=O)(Oc1ccc2ccccc2c1)N1CC1C (stereo unspecified), the IC50 is reported as “inactive”. For Cc1cccc(N2C(=O)/C(=C/c3ccc(CN(CCC#N)S(C)(=O)=O)o3)C(=O)NC2=S)c1, the IC50 was “inactive”. For O=C(COc1ccc2ccccc2c1)N1CCN(Cc2ccncc2)CC1, the IC50 was “inactive”. For CCc1ccc(CNCCc2c[nH]c3ccccc23)cc1, the IC50 was “inactive”. In the case of CN(C)[C@@H]1C(=O)C(C(N)=O)=C(O)[C@@]2(O)C(=O)C3=C(O)c4c(O)cccc4[C@@](C)(O)[C@H]3[C@H](O)[C@@H]12, the inhibition is reported as -9.39% [at 5 µM] (inactive).
